Measurements reported in PubChem BioAssay.
Values without a mark were called inactive. For some of these results: Entries with a potency or affinity are not part of this list. Activity calls are given as the source filed them. Unless noted, the rule behind the calls is not given here.

Assays:
[1] = antimalarial activity against Dd2 strain (AID 2302;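 active = growth inhibition above 50% at the single 2 µM test dose, taken to imply half-maximal potency below 2 µM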;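 note: 0% = DMSO untreated growth and 100% = chloroquine plus artemisinin killed control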); conditions: P. falciparum Dd2 in RBCs, LDH growth readout, 72 h; at 2 µM; stronger effect = higher value
[2] = human hepatoma cell viability loss – ATP luminescence, cytotoxicity control for P. falciparum antimalarial project, primary screen (AID 2303;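 active = inhibition above 50%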;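 note: 0% = DMSO wells and 100% = digitonin-killed cells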); conditions: HepG2 viability, 24-48 h, at 10 µM, stronger effect = higher value
[3] = molecular target: L-lactate dehydrogenase (Plasmodium falciparum (isolate CDC / Honduras)) (UniProt Q27743); assay: PfLDH activity inhibition – cell lysate, 3D7 strain, counter-screen for P. falciparum growth inhibition project (AID 2304);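 note: 0% = vehicle and 100% = reference inhibitor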; conditions: P. falciparum 3D7 crude extract, LDH APAD/NBT absorbance; at 2 µM; stronger effect = higher value
Chain of L-lactate dehydrogenase (Plasmodium falciparum (isolate CDC / Honduras)) (Q27743 whole entry, looked up): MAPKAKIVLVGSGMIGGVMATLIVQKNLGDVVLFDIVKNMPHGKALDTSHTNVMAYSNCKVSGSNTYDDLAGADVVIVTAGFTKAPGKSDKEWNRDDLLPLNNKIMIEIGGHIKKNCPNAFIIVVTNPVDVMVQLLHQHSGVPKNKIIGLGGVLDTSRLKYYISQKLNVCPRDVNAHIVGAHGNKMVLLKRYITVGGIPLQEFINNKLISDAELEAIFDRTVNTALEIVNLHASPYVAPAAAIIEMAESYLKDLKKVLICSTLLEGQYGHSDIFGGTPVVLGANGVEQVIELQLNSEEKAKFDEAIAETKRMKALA

[4] = inhibition of 3D7 malaria parasite growth – strain 3D7 (AID 2306);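 note: 0% = DMSO wells and 100% = chloroquine plus artemisinin control wells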; conditions: P. falciparum 3D7 erythrocytic growth, LDH absorbance, 72 h; at 2 µM; stronger effect = higher value
[5] = molecular target: Calcium-dependent protein kinase 1 (Plasmodium falciparum (isolate 3D7)) (UniProt P62344); assay: PfCDPK1 kinase inhibitors, biochemical, TCAMS library (AID 1159585; cut-off not given, nearly all actives have IC50 up to about 0.98 µM;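 note: inhibitors leave more ATP so luminescence rises with inhibition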); conditions: recombinant PfCDPK1, Kinase-Glo ATP depletion luminescence
Chain of Calcium-dependent protein kinase 1 (Plasmodium falciparum (isolate 3D7)) (P62344 whole entry, looked up): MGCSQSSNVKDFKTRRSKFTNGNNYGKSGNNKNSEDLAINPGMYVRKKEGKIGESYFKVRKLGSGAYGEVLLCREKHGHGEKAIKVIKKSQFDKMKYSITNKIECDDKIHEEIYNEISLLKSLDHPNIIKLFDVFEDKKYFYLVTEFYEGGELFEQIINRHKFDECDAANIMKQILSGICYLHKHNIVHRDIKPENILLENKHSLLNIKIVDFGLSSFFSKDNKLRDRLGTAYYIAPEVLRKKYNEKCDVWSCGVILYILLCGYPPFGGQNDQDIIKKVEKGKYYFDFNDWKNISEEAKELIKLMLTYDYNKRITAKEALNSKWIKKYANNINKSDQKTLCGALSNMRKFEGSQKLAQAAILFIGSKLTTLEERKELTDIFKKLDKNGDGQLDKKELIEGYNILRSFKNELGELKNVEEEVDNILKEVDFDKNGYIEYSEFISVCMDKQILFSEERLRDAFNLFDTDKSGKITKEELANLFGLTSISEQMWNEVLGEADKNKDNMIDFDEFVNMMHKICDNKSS

[6] = molecular target: Plasmodium falciparum protein kinase 6 (PK6, PF3D7_1337100) (UniProt Q8IDW1); assay: PfPK6 kinase inhibitors, biochemical, TCAMS library (AID 1159586); conditions: recombinant PfPK6, Kinase-Glo ATP depletion luminescence
Chain of Plasmodium falciparum protein kinase 6 (PK6, PF3D7_1337100) (Q8IDW1 1-305): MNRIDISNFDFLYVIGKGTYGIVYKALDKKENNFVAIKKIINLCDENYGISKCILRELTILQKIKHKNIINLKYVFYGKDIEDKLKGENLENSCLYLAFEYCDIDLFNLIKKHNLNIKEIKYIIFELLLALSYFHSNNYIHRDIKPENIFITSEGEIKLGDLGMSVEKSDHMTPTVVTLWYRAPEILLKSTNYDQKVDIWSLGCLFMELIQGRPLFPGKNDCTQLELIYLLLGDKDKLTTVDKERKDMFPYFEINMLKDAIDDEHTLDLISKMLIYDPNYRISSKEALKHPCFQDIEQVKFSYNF

[7] = molecular target: Protein kinase 7 (PK7), Plasmodium falciparum 3D7 (PF3D7_0213400) (UniProt Q7YTF7); assay: inhibition of Plasmodium PK7 catalytic activity – biochemical, TCAMS antimalarial set, Kinase-Glo luminescence (AID 1159587); conditions: recombinant PfPK7, Kinase-Glo ATP depletion luminescence
Chain of Protein kinase 7 (PK7), Plasmodium falciparum 3D7 (PF3D7_0213400) (Q7YTF7 1-343): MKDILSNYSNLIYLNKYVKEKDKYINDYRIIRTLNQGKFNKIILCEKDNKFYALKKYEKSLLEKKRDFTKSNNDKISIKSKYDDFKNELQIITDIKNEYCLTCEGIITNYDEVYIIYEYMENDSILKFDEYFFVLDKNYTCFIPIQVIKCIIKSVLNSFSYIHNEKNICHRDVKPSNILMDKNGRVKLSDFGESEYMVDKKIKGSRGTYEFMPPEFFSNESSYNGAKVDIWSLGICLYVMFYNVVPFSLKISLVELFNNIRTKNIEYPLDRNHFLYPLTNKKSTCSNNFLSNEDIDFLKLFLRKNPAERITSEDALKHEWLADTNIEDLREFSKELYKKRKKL

[8] = molecular target: Calcium-dependent protein kinase 4 (Plasmodium falciparum (isolate 3D7)) (UniProt Q8IBS5); assay: PfCDPK4 kinase inhibitors, biochemical, TCAMS library (AID 1159588; cut-off not given, nearly all actives have IC50 up to about 0.91 µM); conditions: recombinant PfCDPK4, Kinase-Glo ATP depletion luminescence
Chain of Calcium-dependent protein kinase 4 (Plasmodium falciparum (isolate 3D7)) (Q8IBS5 whole entry, looked up): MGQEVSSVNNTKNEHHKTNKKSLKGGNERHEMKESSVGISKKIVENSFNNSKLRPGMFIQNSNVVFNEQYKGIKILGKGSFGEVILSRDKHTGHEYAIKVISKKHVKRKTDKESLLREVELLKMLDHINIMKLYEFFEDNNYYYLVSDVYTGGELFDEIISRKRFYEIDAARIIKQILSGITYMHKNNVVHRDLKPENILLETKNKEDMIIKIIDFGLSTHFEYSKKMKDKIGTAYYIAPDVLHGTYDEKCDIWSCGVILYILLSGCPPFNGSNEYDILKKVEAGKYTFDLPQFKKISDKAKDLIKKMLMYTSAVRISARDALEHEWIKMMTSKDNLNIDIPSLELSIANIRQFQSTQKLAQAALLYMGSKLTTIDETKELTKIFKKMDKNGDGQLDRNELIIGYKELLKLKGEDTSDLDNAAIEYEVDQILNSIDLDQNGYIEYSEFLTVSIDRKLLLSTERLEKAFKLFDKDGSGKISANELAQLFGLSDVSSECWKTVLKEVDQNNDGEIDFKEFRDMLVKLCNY

Structure (SMILES)	growth inhibition [1]	inhibition [2]	inhibition [3] [%]	growth inhibition [4]	outcome [5]	outcome [6]	outcome [7]	outcome [8]
CCN(CCS(C)(=O)=O)Cc1ccc(-c2ccc3ncnc(Nc4ccc(OCc5cccc(F)c5)c(Cl)c4)c3c2)o1	63% (active)	5%	-7	101% (active)	inactive	inactive	inactive	inactive
Nc1c2c(nc3ccc(NC(=O)CCCCCc4ccccc4)cc13)CCCC2	36%	32%	4	102% (active)	inactive	inactive	inactive	inactive
Cc1cc2nc(-c3ccc(C(=O)NCc4cccc(F)c4)cc3)[nH]c2cc1C	6%	-5%	-5	91% (active)	inactive	inactive	inactive	inactive
COc1ccc(CN(C)CCCOc2ccc(NC(=O)c3cccc4c(=O)c5cccc(F)c5[nH]c34)cc2)cc1OC	96% (active)	6%	-3	100% (active)	inactive	inactive	inactive	inactive
COc1cccc(-c2cccc(NC(=O)C3CCN(Cc4ccc(O)cc4)CC3)c2)c1	97% (active)	9%	0	97% (active)	inactive	inactive	inactive	inactive
COc1ccc(N2CCN(CCCCNC(=O)c3ccc(NC(=O)c4ccc(Cl)c(Cl)c4)cc3)CC2)c(OC)c1	98% (active)	23%	4	101% (active)	inactive	inactive	inactive	inactive
Cc1[nH]c(C)c(-c2ccc(Oc3cccc(Cl)c3)cc2)c(=O)c1Br	97% (active)	46%	3	98% (active)	inactive	inactive	inactive	inactive
O=S(=O)(Nc1ccc(CCN2CCC(N3CCCCC3)CC2)cc1)c1ccccc1C(F)(F)F	8%	9%	-3	95% (active)	inactive	inactive	inactive	inactive
COc1ccc(CCN2CCC(CN(C)Cc3cnn(-c4ccccc4)c3)CC2)cc1	5%	25%	-1	90% (active)	inactive	inactive	inactive	inactive
O=S(=O)(c1cc2ccccc2s1)N(CCC(O)(C(F)(F)F)C(F)(F)F)Cc1cccc(O)c1	99% (active)	-1%	0	100% (active)	inactive	inactive	inactive	inactive
Cc1cc(NC(=O)c2cccs2)ccc1OC1CCN(Cc2ccccc2)C1 (stereo not given)	87% (active)	7%	-1	84% (active)	inactive	inactive	inactive	inactive
COc1ccc(CNC(=O)c2cnc3cc(-c4c(C)noc4C)ccc3c2Nc2ccccc2C(C)(C)C)cc1	69% (active)	9%	0	99% (active)	inactive	inactive	inactive	inactive
O=C(Nc1ccc(-c2cccc(-c3nc4ccccc4[nH]3)c2)cc1)N[C@@H]1C[C@H]1c1ccccc1	6%	63% (active)	-2	84% (active)	inactive	inactive	inactive	inactive
COc1cc(Cc2cnc(N)nc2N)cc(OCCCc2cc(OCc3ccccc3)no2)c1OC	4%	30%	2	86% (active)	inactive	inactive	inactive	inactive
O=C(/C=C/c1ccc(Cl)c(Cl)c1)NCCCCCN1CCCC(c2c[nH]c3ccccc23)C1 (stereo not given)	22%	25%	2	99% (active)	inactive	inactive	inactive	inactive
Cc1ccc(Cl)cc1NC(=O)c1c(-c2ccccc2Cl)noc1C	37%	9%	-1	88% (active)	inactive	inactive	inactive	inactive
COc1cc(NCC2(CNCc3cn(Cc4ccccc4)c4ccccc34)CCCCC2)nc2ccccc12	12%	65% (active)	5	95% (active)	inactive	inactive	inactive	inactive
CC(C)NCc1cccc(-c2cccc(NC(=O)c3ccc(C#N)cc3)c2)c1	20%	18%	0	97% (active)	inactive	inactive	inactive	inactive
COc1cc(Nc2ccnc3cc(-c4ccncc4)ccc23)cc(OC)c1OC	39%	9%	0	89% (active)	inactive	inactive	inactive	inactive
CCN1CCN(c2cc(C)c3cc(NC(=O)c4ccc([N+](=O)[O-])c(C)c4)ccc3n2)CC1	39%	8%	-2	92% (active)	inactive	inactive	inactive	inactive
